Most compounds without a hit are left out; they make up all but 0.92% or so of the library.
FEN1 inh = human FEN1 inhibition. P39748. Recombinant FEN1 flap cleavage, fluorescence, 15 min. Potency, µM (titrated, usually from 114 µM), for the others: top-dose activity change, negative = inhibition, most hits filed as inhibitors. 390,000 compounds, 0.35% hits. AID 588795; further: nearly all actives have a fitted effect of over 65% in size
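FEN1 at 10 nM, compound pretreatment for 15 min (room temperature), 50 nM final substrate to initiate; endpoint reads at 0 and 15 min; DMSO-only plates used as vehicle background.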
RECQ1 helicase = blocks DNA unwinding by human RECQ1; 240,000 compounds, 0.54% hits; P46063; RECQ1 DNA unwinding, red fluorescence kinetic read; Potency, µM (series often up to 57.3 µM), inactives show at the top dose activity, negative = inhibition, actives largely listed as inhibitors; AID 2549;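 further: plate controls were vehicle for no effect and no enzyme for full effect; nearly all actives have a fitted effect of over 30% in size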
Target sequence (P46063 whole entry, looked up): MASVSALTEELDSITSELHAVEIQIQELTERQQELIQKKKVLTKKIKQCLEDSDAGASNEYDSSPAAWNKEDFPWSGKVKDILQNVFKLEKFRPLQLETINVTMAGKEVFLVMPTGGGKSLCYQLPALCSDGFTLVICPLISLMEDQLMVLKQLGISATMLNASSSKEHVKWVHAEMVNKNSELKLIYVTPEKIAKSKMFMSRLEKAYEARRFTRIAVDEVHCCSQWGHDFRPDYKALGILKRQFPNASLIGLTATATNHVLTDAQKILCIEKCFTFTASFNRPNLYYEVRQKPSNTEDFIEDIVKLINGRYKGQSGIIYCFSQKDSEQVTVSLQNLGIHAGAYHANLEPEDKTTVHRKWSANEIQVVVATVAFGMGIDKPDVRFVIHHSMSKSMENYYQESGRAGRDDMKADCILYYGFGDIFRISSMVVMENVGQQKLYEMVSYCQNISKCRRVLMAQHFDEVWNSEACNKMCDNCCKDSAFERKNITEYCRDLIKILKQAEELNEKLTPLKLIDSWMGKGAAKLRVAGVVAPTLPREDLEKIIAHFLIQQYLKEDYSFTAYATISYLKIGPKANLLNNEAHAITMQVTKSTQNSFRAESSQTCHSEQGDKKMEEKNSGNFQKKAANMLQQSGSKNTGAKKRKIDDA
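RECQ1T1 50 nM; forked duplex (20 bp + 30-nt ss tails) 200 nM, ATP 2 mM final; pH 8.0, 2 mM MgCl2, 2.5 ug/ml poly(dI-dC); 15 min compound preincubation; discontinuous kinetic read over 2 h at RT.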
BLM helicase inh = inhibitors of human Bloom syndrome helicase BLM; Potency, µM (doses to about 56.1 µM), for the others: top-dose activity change, negative = inhibition, usual class: inhibitors; P54132; recombinant BLM DNA unwinding, fluorescence dequenching; 350,000 compounds, 0.2% hits;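 further: plate controls were vehicle for no effect and no enzyme for full effect; nearly all actives have a fitted effect of over 35% in size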
TDP1 inh = blocks human tyrosyl-DNA phosphodiesterase 1 | Q9NUW8 | Potency, µM (top dose mostly 130 µM), for inactives: at the highest dose activity change, negative = inhibition, hits mostly inhibitors | recombinant TDP1, AlphaScreen DNA substrate cleavage | 350,000 compounds, 0.28% hits | AID 485290; further: nearly all actives have a fitted effect of over 40% in size
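Here, a 5' biotin and 3' phosphotyrosine-FITC DNA oligonucleotide reports Tdp1 activity: intact substrate bridges AlphaScreen beads, while cleavage leaves a 3' phosphate and drops signal. All incubations at room temperature.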
APE1 inh = blocks human APE1 abasic DNA cleavage | P27695 | recombinant APE1, TAMRA/BHQ-2 abasic DNA cleavage fluorescence | Potency, µM (doses to about 65.8 µM), without a hit: at the highest dose activity change, negative = inhibition, usual class: inhibitors | 350,000 compounds, 0.35% hits;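 further: plate controls were vehicle for no effect and reference inhibitor for full effect; nearly all actives have a fitted effect of over 55% in size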
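Endonuclease cleavage of a quenched abasic-site DNA duplex (50 nM) by APE1 (0.75 nM) was tracked by TAMRA dequenching. Compounds were preincubated with enzyme 15 min at room temperature; data normalized to buffer-only and DMSO wells plus NSC13755 control.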
* = called active by the depositor; i = inactive; ? = inconclusive; / = not tested or not shown; [ ] = another dose, or the depositor's remark. The call rests on the fitted dose curve; in most records, active means well fitted curve in the direction sought with a large enough effect; inconclusive means small, poorly fitted or top-dose-only effect, or another doubt; inactive means no such curve, though single readings can be large; an effect the other way counts as inactive or inconclusive. Unless noted, on the % scale 0 is the no-effect control and ±100 the full control effect; potency means the concentration at half of the fitted maximal effect.

SMILES	FEN1 inh	RECQ1 helicase	BLM helicase inh	TDP1 inh	APE1 inh
COCC(=O)N1CCC2(CC1)CCN(c1ccncc1)CC2	/	-3.8%	-7.5%	/	1.0%
CC(=O)OC[C@@H]1O[C@H](C/C=N\O[C@@H](C)c2cn([C@H]3COC[C@H]3O)nn2)C=C[C@@H]1OC(C)=O	/	i[11.5 µM]	0.8%[12.4 µM]	2.6%[21 µM]	?
CN(C)c1ccc2cc(S(=O)(=O)O)cc(O)c2c1	50.1µM*	/	/	/	/
CN(C)C(=S)Nc1cccc(-c2n[nH]c(=S)o2)c1	-2.2%	-1.7%	-2.4%	-5.0%	-5.4%
NC(CSSCC(N)C(=O)O)C(=O)O (configuration not stated)	/	-1.7%	-6.8%	3.6%	-1.1%
CCc1ccc(/C=C2/SC(N3CCOCC3)=NC2=O)cc1	4.4%	-7.3%	-0.1%	/	3.4%
O=[N+]([O-])c1cc2no[n+]([O-])c2cc1N1CCCCC1	50.1µM*	/	/	/	/
Cc1c(C(=O)O)sc2nc(/C=C/c3cccc(F)c3)[nH]c(=O)c12	?	/	-6.6%	/	?
O=C(Nc1cccc([N+](=O)[O-])c1)c1cc2ccccc2cc1O	5.3%	-22.1%	-27.1%	2.9%	28.2µM*
COc1ccc(Br)cc1C1NC(c2ccc3c(c2)OCO3)=CC(c2ccccc2O)N1 (configuration not stated)	-12.6%	/	/	1.6%	/
COc1ccc(-c2cc(C(F)(F)F)c3c(n2)sc2c(O)cc(=O)[nH]c23)c(OC)c1	?	9.1%	-22.6%	0.0%	-0.2%
CC1CCN(C(=O)c2ccccc2NC(=O)c2nsc3ccccc23)CC1	-21.6%	/	-2.7%	2.7%	/
O=C(Nc1ccccc1)C1=C[C@H](c2csc3ccccc23)C[C@H](OCCCCO)O1	-16.8%	39.8µM*	-5.1%	5.1%	3.2%
COC(=O)c1cc(O)c(O)c(O)c1	?	-0.5%	0.8%	/	14.1µM*
CN(c1ccc(Cl)cc1)c1cc(=O)n(C)c2ccccc12	?	-6.2%	-0.1%	2.1%	-1.7%
Cn1nnnc1SCC(=O)c1ccco1	-5.4%	-0.2%	-0.8%	-11.1%	7.9%
Nc1nc(SCC(=O)Nc2ccc(OCc3ccccc3)cc2)n[nH]1	-21.2%	-8.0%	-7.2%	70.8µM*	-2.0%
O=Nc1c(-c2c(O)[nH]c3cc(Br)ccc23)[nH]c2ccccc12	-0.8%	28.2µM*	-16.0%	23.6%[56.1 µM]	-10.5%
Cc1cc(C)c2c(=O)n(CC(=O)Nc3ccc(Cl)cc3)sc2n1	?	-5.7%	-1.8%	/	-5.0%
CCNc1cc(O)ccc1C	-21.7%	28.2µM*	/	4.8%	47.2%
COc1ccc2c3c(cccc13)C(=O)N(O)C2=O	0.355µM*	0.7%	1.2%	-4.5%	2.2%
C/C(CCN1CCCCc2nc(C)c(C)cc21)=N\OC[C@@H](C)[C@H](OCc1ccccc1)C(C)C	/	12.3%[11.5 µM]	-2.2%[12.4 µM]	0.5%[21 µM]	?
O=C(O)/C=C/c1cc(F)c(S(=O)(=O)N2CCN(S(=O)(=O)c3ccc4c(c3)OCCO4)CC2)cc1F	/	/	/	50.1µM*	/

Compound activity as filed in PubChem BioAssay.
